# Assay results reported in the antibiotic and cytotoxicity screens of Wong et al. (2023).
# The campaign covered roughly 39,000 compounds. About 3,300 (8.5%) were called active. The entries come from a sample that favours actives as a whole.
# System: HepG2
# Experiment: cytotoxicity call (relative viability < 0.9)
# Details: 10 µM
row,Compound,cytotoxicity call
1,O=C(CN1CCOCC1)N[C@@H]1CC[C@H](CCn2cc(C3CCCC3)nn2)O[C@@H]1CO,inactive
2,C[C@H]1CN([C@@H](C)CO)S(=O)(=O)c2ccc(C#Cc3ccncc3)cc2O[C@H]1CN(C)S(=O)(=O)c1ccc(F)cc1,active
3,Cc1ccc(S[C@]2(C(=O)NCC(C)C)CC(=O)N(Cc3cc(C(F)(F)F)cc(C(F)(F)F)c3)[C@@H]2c2ccc(CO)cc2I)cc1,inactive
4,COC(=O)C[C@@H]1C(=O)NCCN1C(=O)NS(=O)(=O)c1ccc(C)cc1,inactive
5,COc1cccc(C#Cc2ccc([C@H]3[C@H](CO)N4C(=O)CN(S(=O)(=O)c5ccccc5C)C[C@@H]34)cc2)c1,inactive
6,C[C@@H]1CN([C@H](C)CO)C(=O)c2cc(NC(=O)Nc3ccc(C(F)(F)F)cc3)ccc2O[C@H]1CN(C)Cc1ccc(C(=O)Nc2ccccc2N)cc1,inactive
7,C[C@@H]1CCCCO[C@@H](CN(C)S(C)(=O)=O)[C@H](C)CN([C@@H](C)CO)C(=O)c2cc(N(C)C)ccc2O1,inactive
8,C[C@@H]1CCCCO[C@@H](CN(C)CC2CCCCC2)[C@@H](C)CN([C@H](C)CO)C(=O)c2cc(NC(=O)C3CCCCC3)ccc2O1,inactive
9,Cc1noc(C)c1S(=O)(=O)Nc1ccc2c(c1)C(=O)N([C@@H](C)CO)C[C@@H](C)[C@@H](CN(C)C)OCCCC[C@H](C)O2,inactive
10,C[C@@H]1CCCCO[C@H](CN(C)S(=O)(=O)c2cn(C)cn2)[C@@H](C)CN([C@@H](C)CO)C(=O)c2cc(NC(=O)CCCN(C)C)ccc2O1,inactive
11,C[C@H](CO)N1C[C@H](C)[C@H](CN(C)Cc2cccc(C(F)(F)F)c2)Oc2ncc(-c3cc4ccccc4o3)cc2C1=O,inactive
12,COc1ccc(NC(=O)Nc2ccc3c(c2)C(=O)N([C@H](C)CO)C[C@H](C)[C@H](CN(C)S(=O)(=O)c2ccc(C)cc2)OCCCC[C@H](C)O3)cc1,inactive
13,COc1ccc(NC(=O)Nc2cccc3c2O[C@@H](CN(C)Cc2ccc(C(=O)Nc4ccccc4N)cc2)[C@H](C)CN([C@H](C)CO)C3=O)cc1,inactive
14,C[C@H](O)C#Cc1ccc2c(c1)O[C@@H](CN(C)C(=O)c1ccncc1)[C@@H](C)CN([C@H](C)CO)S2(=O)=O,inactive
15,C[C@@H]1CN([C@H](C)CO)C(=O)c2cc(C#Cc3ccccc3F)cnc2O[C@H]1CN(C)S(=O)(=O)c1ccccc1F,inactive
16,C[C@H](CO)N1C[C@H](C)[C@H](CN(C)S(=O)(=O)c2cccs2)OCCCC[C@H](C)Oc2ccc(NC(=O)Cc3ccccc3)cc2C1=O,inactive
17,O=C(NC1CCN(CCCCC2(C(=O)NCC(F)(F)F)c3ccccc3-c3ccccc32)CC1)c1ccccc1-c1ccc(C(F)(F)F)cc1,active
18,O=C(C[C@@H]1C[C@@H]2c3cc(NC(=O)c4ccc5c(c4)OCO5)ccc3O[C@@H]2[C@H](CO)O1)NCc1ccc(Oc2ccccc2)cc1,active
19,C[C@H](CO)N1C[C@H](C)[C@H](CN(C)S(=O)(=O)c2cccs2)Oc2ncc(C#Cc3cccc(F)c3)cc2C1=O,inactive
20,CCC(CC)C(=O)N1c2ccccc2Sc2ccccc21,inactive

row,Compound,cytotoxicity call
1,C[C@@H]1CCCCO[C@@H](CN(C)C(=O)Nc2ccc(F)cc2)[C@@H](C)CN([C@H](C)CO)C(=O)c2cc(NS(=O)(=O)c3ccc(Cl)cc3)ccc2O1,inactive
2,COc1cc2c(cc1OC)C(=O)C(CC1CCN(Cc3ccccc3)CC1)C2.Cl (stereo not given),inactive
3,COc1ccc(S(=O)(=O)Nc2ccc3c(c2)C(=O)N([C@@H](C)CO)C[C@@H](C)[C@@H](CN(C)C(=O)Nc2cccc4ccccc24)OCCCC[C@H](C)O3)cc1,inactive
4,COc1ccc(S(=O)(=O)Nc2ccc3c(c2)C(=O)N([C@H](C)CO)C[C@@H](C)[C@H](CN(C)S(=O)(=O)c2ccc(Cl)cc2)OCCCC[C@@H](C)O3)cc1,inactive
5,C[C@@H]1CN([C@H](C)CO)C(=O)c2cc(NC(=O)Cc3cn(C)c4ccccc34)ccc2O[C@H]1CN(C)Cc1ccc(Oc2ccccc2)cc1,inactive
6,C[C@H]1CN([C@@H](C)CO)S(=O)(=O)c2ccc(C#Cc3cccnc3)cc2O[C@H]1CN(C)CC1CCOCC1,inactive
7,COc1cccc(S(=O)(=O)Nc2ccc3c(c2)[C@H]2C[C@H](CC(=O)NCc4ccccc4F)O[C@@H](CO)[C@H]2O3)c1,inactive
8,C[C@H]1CCCCO[C@@H](CN(C)C(=O)Nc2ccc(C(F)(F)F)cc2)[C@@H](C)CN([C@@H](C)CO)C(=O)c2cc(NC(=O)Nc3ccc(F)cc3)ccc2O1,inactive
9,C=CCC[C@H](Cc1ccc(F)cc1)C(=O)O[C@@H](CNC(=O)[C@@H](CC=C)CC(=O)N(CCO)Cc1ccccc1)c1ccccc1,active
10,CO[C@H]1CN(C)C(=O)c2cc(NC(=O)NC(C)C)ccc2OC[C@H](C)N(Cc2ccc(-c3ccccn3)cc2)C[C@H]1C,inactive
11,C[C@@H]1CCCCO[C@H](CN(C)C(=O)Nc2ccc(F)cc2)[C@@H](C)CN([C@H](C)CO)C(=O)c2cc(NC(=O)c3ccncc3)ccc2O1,inactive
12,C[C@@H]1CN([C@@H](C)CO)C(=O)Cc2cc(NC(=O)c3ccncc3)ccc2O[C@H]1CN(C)Cc1ccc(-c2ccccc2)cc1,active
13,C[C@H](CO)N1C[C@H](C)[C@H](CN(C)S(C)(=O)=O)OCCCC[C@H](C)Oc2ccc(NS(=O)(=O)c3ccccc3)cc2C1=O,inactive
14,COc1ccc(NC(=O)Nc2ccc3c(c2)C(=O)N([C@H](C)CO)C[C@H](C)[C@@H](CN(C)Cc2ccc(C(=O)O)cc2)OCCCC[C@H](C)O3)cc1,inactive
15,C[C@@H]1CCCCO[C@H](CN(C)CC2CCCCC2)[C@H](C)CN([C@@H](C)CO)C(=O)c2cc(NC(=O)c3ccncc3)ccc2O1,inactive
16,C[C@@H]1CCCCO[C@H](CN(C)Cc2ccc(C(F)(F)F)cc2)[C@H](C)CN([C@H](C)CO)C(=O)c2cc(NC(=O)c3ccncc3)ccc2O1,inactive
17,CCc1cccc(C)c1NC(C)=O,inactive
18,CCN(CC)CCCCNc1ncc2cc(-c3c(Cl)cccc3Cl)c(NC(=O)NC(C)(C)C)nc2n1,active
19,C[C@@H]1CCCCO[C@@H](CN(C)Cc2ccc(Cl)c(Cl)c2)[C@H](C)CN([C@H](C)CO)C(=O)c2cc(NS(=O)(=O)c3ccc(Cl)cc3)ccc2O1,active
20,C[C@@H]1CCCCO[C@H](CN(C)C(=O)CCC(F)(F)F)[C@@H](C)CN([C@H](C)CO)C(=O)c2cc(NC(=O)NC3CCCCC3)ccc2O1,inactive
